Measurements reported in PMC12136788.
Numbering of substitutions follows the chain as printed. Whole data set: some 24,000 sequences, median “enrichment r” near 0.99, cut for the highest 2% near 3.7. The sample as a whole holds a higher share of the highest values than the screen did.

T1: UNK ZnF1-3 (human, UniProt Q9C0B0 31-174)
T1 sequence: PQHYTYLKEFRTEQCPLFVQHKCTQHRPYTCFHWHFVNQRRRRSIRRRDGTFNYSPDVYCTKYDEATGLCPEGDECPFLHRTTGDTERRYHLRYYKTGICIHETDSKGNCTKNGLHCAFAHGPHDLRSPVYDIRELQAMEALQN

B1: chr12:16048344:16048345:+_ENSG00000023734_ENST00000419869|hu_hu|hu_hu_hu_mus_True|68_98 (ssRNA)
RNA: GGGAGUUCUACAGUCCGACGAUCAGAUCGUCCAUAAGUUAUAACCAAAAUCUCUCCUUCAGGAAUAUAUUCCAUACUGCUAACAGACAUAUUAAAAUUCAGAGAUUUCACUUCUGUCAUUGUGGCAUGAUCCCAGAGCCGAACCAACAGAGGAUUGAGCAUCA
B2: chr3:176740097:176740098:-_ENSG00000177565_ENST00000430069|hu_mus|hu_hu_hu_mus_True|78_78 (ssRNA)
RNA: GGGAGUUCUACAGUCCGACGAUCUGUUUUGUAUACCACAAAAGGAGGCACUUUCAGUAUCUGUAAAAGGUGUUUAGUCCUAAAACAUACUCACCUAGAGGAUAACUCAGGAAAACAAUCUGUUACACUCUAAGACCUACUCCACAACAGAGGAUUGAGCAUCA
B3: chr3:9848215:9848216:+_ENSG00000241553_ENST00000287613|perfect_dup|FALSE|FALSE (ssRNA)
RNA: GGGAGUUCUACAGUCCGACGAUCCAAUAACGUAUAAUCACUGGGACCAGUCACAGCCACUGGAGGUGGAGGUUUAAAAAAAAAAAAAAAAAAAAAGACAAAAAGGUUACAGUAUCCUACAAGCACAGAGUUUAAGUUUCAAGACAACAGAGGAUUGAGCAUCA
B4: chr3:9848215:9848216:+_ENSG00000241553_ENST00000287613|perfect_dup|FALSE|FALSE (ssRNA)
RNA: GGGAGUUCUACAGUCCGACGAUCAUCACUGGGGCCAGUCACAGCCACUGGAGCUGGAGGUUGGUUUUUUUGUUUGUUUAAAAAAAAAAAAAAAAAGACAAAAAGGUUACAGUCUUCUACAAGCACAGAGUUUAGGUUUCAAGACAACAGAGGAUUGAGCAUCA
B5: 122244776_122244896_1956_3pUTR_ENSMUSG00000039735_ENSMUST00000162409|mouse|control|control (ssRNA)
RNA: GGGAGUUCUACAGUCCGACGAUCGAAAAAGCACACAUCCUUUACACACACUUAGGCAGGACAGAAAGCAAAAGGCAUCGAUUAAGCUUCCACACCAGCAUCACUUGAACAGUAAGGCGUCAAAGAGUUUCUGGUGGCAGUAUUCAACAGAGGAUUGAGCAUCA
B6: 25243085_25243205_1728_CDS_ENSMUSG00000059669_ENSMUST00000075954|mouse|control|control (ssRNA)
RNA: GGGAGUUCUACAGUCCGACGAUCUCCUGAGCUCUUUUUUGAUUCGUUGUAUUUUUUUUCAAAAAGUUUCUUUUCAAGUAAGCUCACUUCUUCAUGGAGAGCAGAGGUCUUUAUUCUCAGUAAGAAGGAGAAGAUGUUUAGUAUCAACAGAGGAUUGAGCAUCA
B7: chr14:76904501:76904502:+_ENSMUSG00000022010_ENSMUST00000022587|mus_mus|FALSE|FALSE (ssRNA)
RNA: GGGAGUUCUACAGUCCGACGAUCUCCAUCGCCACUGGUCUACACCAUUGGGAUUUCAUGCAAUUGCAGCCAAAUUAAAAAAACAGCCCCGUGGAAAAAAAAGAGAGAGGGCGGGAGGGAGCAAGCUCCAGCAGCCUGGUUCAACAACAGAGGAUUGAGCAUCA
B8: chr8:59488481:59488482:+_ENSG00000137575_ENST00000447182|hu_mus|motif|central (ssRNA)
RNA: GGGAGUUCUACAGUCCGACGAUCUCCAGCAUCGUUACCUGUCACAGGUGCUACCAUAUAGUUCACACUGGAUGGUCUUGCGGCCAACCCUUGUGCUGGUGCUCCAGAGACCAUGGGCAUGCUCUCACAUAUUUCAGCUUCAUUCAACAGAGGAUUGAGCAUCA
B9: chr11:77340908:77340909:-_ENSG00000074201_ENST00000525064|hu_hu|hu_hu_hu_mus_True|8_108 (ssRNA)
RNA: GGGAGUUCUACAGUCCGACGAUCGUUUCGGUCCCUGGACACCGCAUGUAAACUAAUGGUGGGGUAUUCCAGUGAGAAUCCUAAUCCCGAACCAUCUAACCAGGACAGGCGGCUCUCCGCGAUGUAAAGGGUACCAGUGCCGAGCAACAGAGGAUUGAGCAUCA
B10: chr3:119217614:119217615:+_ENSG00000113845_ENST00000264244|hu_hu|FALSE|FALSE (ssRNA)
RNA: GGGAGUUCUACAGUCCGACGAUCCUCUACAGAGAAAGCUCCGCGGUGCCGGUGGCGGCACCUCCAUGGCCUUCUCUCGACCUACGGACAAACUUGAGCGCUCAGGACUUCAAGUCCUCGCGGACGUGCCGCGGGAGAGCGUAACAACAGAGGAUUGAGCAUCA
B11: 60766971_60767091_3885_CDS_ENSG00000011028_ENST00000303375|human|control|control (ssRNA)
RNA: GGGAGUUCUACAGUCCGACGAUCCGUGCGCAGCCCUCGGGCAGCCUGCGUGAGGAAGGCCUGGGUGUAGGGGUCGGGCACGUAGGCCAGGCUGGCAUUGCGGCUCUCACACAGCAGGAGGGCAUCGUGCCAGCGCAGCGGCUUCAACAGAGGAUUGAGCAUCA
B12: chr12:39763582:39763583:-_ENSG00000139116_ENST00000544797|hu_hu|FALSE|FALSE (ssRNA)
RNA: GGGAGUUCUACAGUCCGACGAUCCUCUAAGAAUUGGGCAUUCACUUUAAAAUCUGGAGCAGGAAGCCCAUUUUUAAUUGCUAUGUGUUUUUUUUCUUCAAUACUCUUAAAAAGGUGUUUAACAGCUCGAGAAAUAAUACCCAGCAACAGAGGAUUGAGCAUCA
B13: chr22:38881817:38881818:-_ENSG00000100201_ENST00000396821|hu_hu|motif|central (ssRNA)
RNA: GGGAGUUCUACAGUCCGACGAUCUUAUUCCAGACUGGAUCAUUUUGGUGGGCAGAAGAAACCUGGCAGUGAAUUCGGACGGAUCUGCAUGAAAAGACAAAUCACGAUGGUUGGGGGGAAAAAUUAAAAAAAAAAAAAGAAAAACAACAGAGGAUUGAGCAUCA
B14: chr16:45711415:45711416:-_ENSMUSG00000022658_ENSMUST00000096057|mus_hu|FALSE|FALSE (ssRNA)
RNA: GGGAGUUCUACAGUCCGACGAUCUUAUUAGGUGCAUUCUAUAAGUUGAAGAGGAGAAUUUUUGGCAAAUAAAUAAAUAAAUAAAUAAAUAAUCAAACAGAGACUCUGGGGCCCGAGGAGCUCAGGAAAACGGAAGCGGAGUCUCAACAGAGGAUUGAGCAUCA
B15: 193603509_193603629_2668_3pUTR_ENSMUSG00000026623_ENSMUST00000110855|mouse|control|control (ssRNA)
RNA: GGGAGUUCUACAGUCCGACGAUCUAAAUCACAUGAACAAAAGGACAAAUCUUUCAAAAGGUUUCUACGAUGAACAGAAACUUGCUUGGCUUUGCCCUCUUAGAAGACGACUGGAAGAGACUGGGAAGUGUUUUUGAGCUGCUGCAACAGAGGAUUGAGCAUCA
B16: 36507729_36507849_895_3pUTR_ENSMUSG00000043671_ENSMUST00000051377|mouse|control|control (ssRNA)
RNA: GGGAGUUCUACAGUCCGACGAUCGAAAGAGGCUGUAAAUUUGGUCUCAGGAAGUAGGUAAUUGCUGCAAUCUGAAUUGCAAAAAAAGGCAGAGCCCAGUUCUCCCUCAGCGGGAUGGUAAACUCGACUCUUGUGGUGUCUAUUCAACAGAGGAUUGAGCAUCA
B17: 87419285_87419405_2552_3pUTR_ENSMUSG00000028496_ENSMUST00000078090|mouse|control|control (ssRNA)
RNA: GGGAGUUCUACAGUCCGACGAUCGAAAAUCAAGGUGGCUAUUUGGUCCCCCCAGUUGGUAACUAUGUCCUGGAACUGGGAAAACAAAGAUGGAAACCAUAGACUGCAACAAGUUAAAGGACCUGGGAAGAGUUGGUGGAAAGUCAACAGAGGAUUGAGCAUCA
B18: chr12:55960871:55960872:-_ENSMUSG00000062929_ENSMUST00000078124|mus_mus|motif|central (ssRNA)
RNA: GGGAGUUCUACAGUCCGACGAUCUACUAAGCUUUAAGACUGCUAUACGAUUUUUUUUUCCCAAUUCAUUUUGGAAAAGCGGUGAAGGAACUGUGGCUGAGACAAACAUUCCUAAACAUCACAAUCAUCAUUAACCUUCGAAUGCAACAGAGGAUUGAGCAUCA
B19: chr22:38881817:38881818:-_ENSG00000100201_ENST00000396821|hu_hu|FALSE|FALSE (ssRNA)
RNA: B13 RNA with G76U, G77A, G80U, G81A
B20: chr17:26793470:26793471:+_ENSMUSG00000001576_ENSMUST00000167662|mus_mus|FALSE|FALSE (ssRNA)
RNA: GGGAGUUCUACAGUCCGACGAUCAUUGGAAUCAGAGGAAAAAUUACAAAUGGCAGAGAAUCCAGCUACCCAUAAGAGACUAUUUAAGAAAAACAAAACCAAAACCAAACAAAAACAAAAAACCCCAAAACUUCCUACUGCAGGCAACAGAGGAUUGAGCAUCA
B21: chr1:66459500:66459501:+_ENSMUSG00000015222_ENSMUST00000114013|mus_hu|motif|central (ssRNA)
RNA: GGGAGUUCUACAGUCCGACGAUCUAAAAAGGCAGGGGCAAAGGGCGAUGUUUCUGUAACUAUUUCAUUCUUCAUGACAUCGGAAGGAAGAGUGAAGCUUCCCCCUUGAAAGGGACUUGGCAUGGGAGAAUCAAACUGUUUCCCCAACAGAGGAUUGAGCAUCA

What follows are binders tested against T1, UNK ZnF1-3 (assay: nsRBNS (natural sequence RNA bind-n-seq); RBNS binding buffer (assumed for nsRBNS): 25 mM Tris pH 7.5, 150 mM KCl, 3 mM MgCl2, 0.01% Triton X-100, 500 ug/ml BSA, 20 U/ml SUPERase-In, 4 C; UNK is unkempt and MSI1 is Musashi-1; names of the RNAs are library labels; protein concentration not given here; high values mean tight binding).

| Binder | binding signal [enrichment R] |
| --- | --- |
| B1 | 1.19 |
| B2 | 0.869 |
| B3 | 9.16 |
| B4 | 9.16 |
| B5 | 1.73 |
| B6 | 0.743 |
| B7 | 2.68 |
| B8 | 0.558 |
| B9 | 1.38 |
| B10 | 0.297 |
| B11 | 0.311 |
| B12 | 2.47 |
| B13 | 13.5 |
| B14 | 13.2 |
| B15 | 1.27 |
| B16 | 0.793 |
| B17 | 1.56 |
| B18 | 0.982 |
| B19 | 11.1 |
| B20 | 3.74 |
| B21 | 0.819 |
